Data as given in the supplement of paper PMC8866396.
Values joined by “and” are separate entries in the source; they are usually repeats but may differ in a detail not shown here. Equal values may be shown once. ± gives the standard deviation of the averaged measurements.

Tests used:
[1] = test system: IL-6-GFP PC-9GR; test: cell viability (CCK-8 OD) relative to DMSO control (fraction of control); higher = more viable cells; conditions: compound concentration: 10 uM; treatment time: 48 h
Procedure, shortened: (§1)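 A purchased 510-compound library was screened at a final 10 μM for 48 h against PC-9 and PC-9GR lung cancer cells overexpressing IL-6-GFP via a lentiviral construct, seeded at 3000 cells/well in 96-well plates. GFP imaging was done on a parallel plate set. For viability, CCK-8 absorbance was recorded and each well's optical density was divided by that of the vehicle control well. There were two independent replicates.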

[2] = test system: IL-6-GFP PC-9; test: as above; conditions: compound concentration: 10 uM; treatment time: 48 h
Procedure, shortened: as §1

Row | SMILES | cell viability [1] | cell viability [2]
1 | Cl.c1ccc2c(c1)CCCC2C1=NCCN1 (stereo unspecified) [Tetrahydrozoline HCl] | 0.987 ± 0.049 | 1.13 ± 0.15
2 | CC1(C(=O)O)CCC2(C)CCC3(C)C(=CC(=O)C4C5(C)CCC(OC6OC(C(=O)O)C(O)C(O)C6OC6OC(C(=O)O)C(O)C(O)C6O)C(C)(C)C5CCC43C)C2C1.N (stereo unspecified) [Ammonium Glycyrrhizinate] | 1.42 ± 0.25 | 1.31 ± 0.014
3 | O=C(/C=C/c1cccc(S(=O)(=O)Nc2ccccc2)c1)NO [Belinostat (PXD101)] | 0.374 ± 0.026 | 0.262 ± 0.075
4 | CC#CCn1c(N2CCCC(N)C2)nc2c1c(=O)n(Cc1nc(C)c3ccccc3n1)c(=O)n2C (stereo unspecified) [Linagliptin] | 0.849 ± 0.11 | 0.883 ± 0.22
5 | N#CC1CC2CC2N1C(=O)C(N)C12CC3CC(CC(O)(C3)C1)C2.O (stereo unspecified) [Saxagliptin hydrate] | 0.79 ± 0.18 | 1.14 ± 0.091
6 | CCOC(=O)c1ccc(C#Cc2ccc3c(c2)C(C)(C)CCS3)nc1 [Tazarotene] | 1.32 ± 0.14 | 1.15 ± 0.041
7 | CN(C)CCOC(c1ccc(Cl)cc1)c1ccccn1.O=C(O)/C=C\C(=O)O (stereo unspecified) [CarbinoxaMine Maleate] | 1.2 ± 0.26 | 1.07 ± 0.066
8 | COc1cc2c(Oc3ccc4[nH]c(C)cc4c3F)ccnc2cc1OCC1(N)CC1.Cl.Cl [Anlotinib (AL3818) dihydrochloride] | 0.463 ± 0.024 | 0.575 ± 0.056
9 | O=C(/C=C/C=C/c1ccc2c(c1)OCO2)N1CCCCC1 [Piperine] | 1.33 ± 0.093 | 1.47 ± 0.33
10 | O=C1Nc2ccccc2/C1=C1\Nc2ccccc2C1=O [Indirubin] | 1.28 ± 0.29 | 0.916 ± 0.059
11 | CC12CCC(CC1)C(C)(C)O2 [Eucalyptol] | 1.29 ± 0.37 | 1.33 ± 0.048
12 | CC(=O)OC1(C(C)=O)CCC2C3C=C(Cl)C4=CC(=O)C5CC5C4(C)C3CCC21C (stereo unspecified) [Cyproterone Acetate] | 1.13 ± 0.092 | 1.2 ± 0.092
13 | CC(CCC(=O)[O-])C1CCC2C3C(O)CC4CC(O)CCC4(C)C3CC(O)C12C.[Na+] (stereo unspecified) [Sodium cholate] | 0.344 ± 0.23 | 0.997 ± 0.067
14 | COc1nc2ccc(Br)cc2cc1C(c1ccccc1)C(O)(CCN(C)C)c1cccc2ccccc12.O=C(O)/C=C/C(=O)O (stereo unspecified) [Bedaquiline fumarate] | 1.18 ± 0.17 | 1.15 ± 0.067
15 | Nc1ccn(C2OC(CO)C(O)C2O)c(=O)n1 (stereo unspecified) [Cytarabine] | 0.816 ± 0.077 | 0.7893 ± 0.0033
16 | CN1CCC(=C2c3ccccc3CCn3c(C=O)cnc32)CC1 [Alcaftadine] | 0.751 ± 0.18 | 1.07 ± 0.21
17 | CONC(=O)Nc1ccc(-c2sc3c(c2CN(C)C)c(=O)n(-c2ccc(OC)nn2)c(=O)n3Cc2c(F)cccc2F)cc1 [Relugolix] | 1.41 ± 0.42 | 1.01 ± 0.17
18 | COc1cc2ncnc(Nc3ccc(F)c(Cl)c3)c2cc1OCCCN1CCOCC1.Cl [Gefitinib hydrochloride] | 0.91868 ± 0.00075 | 0.6584 ± 0.0058
19 | CC1CC2C3CCC4=CC(=O)C=CC4(C)C3(F)C(O)CC2(C)C1(O)C(=O)CO (stereo unspecified) [Dexamethasone (DHAP)] | 1.08 ± 0.058 | 0.732 ± 0.072
20 | CC(C(=O)O)c1ccc(C(=O)c2cccs2)cc1 (stereo unspecified) [Suprofen] | 1.53 ± 0.58 | 1.13 ± 0.022

Row | SMILES | cell viability [1] | cell viability [2]
21 | O=C([O-])CC(O)(CC(=O)[O-])C(=O)[O-].O=C([O-])CC(O)(CC(=O)[O-])C(=O)[O-].[BiH6+3].[K+].[K+].[K+] [Gastrodenol] | 0.722 ± 0.25 | 0.986 ± 0.29
22 | Cc1cccn2c(=O)c(-c3nnn[n-]3)cnc12.[K+] [Pemirolast potassium] | 1.24 ± 0.25 | 1.23 ± 0.31
23 | O=C(O)CCCN1CCC(OC(c2ccc(Cl)cc2)c2ccccn2)CC1.O=S(=O)(O)c1ccccc1 (stereo unspecified) [Bepotastine Besilate] | 0.9937 ± 0.0023 | 0.84 ± 0.015
24 | CC(=O)c1c(C)c2cnc(Nc3ccc(N4CCNCC4)cn3)nc2n(C2CCCC2)c1=O.Cl | 0.661 ± 0.17 | 0.694 ± 0.11
25 | Cc1nnc(C(C)C)n1C1CC2CCC(C1)N2CCC(NC(=O)C1CCC(F)(F)CC1)c1ccccc1 (stereo unspecified) [Maraviroc] | 1.3 ± 0.033 | 0.945 ± 0.17
26 | COc1c(OC2OC(CO)C(O)C(O)C2O)cc2c(c1OC)-c1ccc(SC)c(=O)cc1C(NC(C)=O)CC2 (stereo unspecified) [Thiocolchicoside] | 1.18 ± 0.26 | 1.2 ± 0.12
27 | CCCC(=O)OC1(C(=O)CCl)C(C)CC2C3CCC4=CC(=O)C=CC4(C)C3(F)C(=O)CC21C (stereo unspecified) [clobetasone butyrate] | 0.995 ± 0.17 | 0.99 ± 0.3
28 | CC1CC2C(C(O)CC3(C)C2CCC3(O)C(=O)COC(=O)CCC(=O)O)C2(C)C=CC(=O)C=C12 (stereo unspecified) [Methylprednisolone hemisuccinate] | 0.848 ± 0.037 | 0.911 ± 0.24
29 | COc1cc(C2c3cc4c(cc3C(OC3OC5COC(C)OC5C(O)C3O)C3COC(=O)C23)OCO4)cc(OC)c1O (stereo unspecified) [Etoposide] | 0.779 ± 0.033 | 0.537 ± 0.17
30 | CC(C)CC(NC(=O)C(Cc1ccccc1)NC(=O)c1cnccn1)B(O)O (stereo unspecified) [Bortezomib (PS-341)] | 0.105 ± 0.11 | 0.14 ± 0.057
31 | CCOC(=O)OC1(C(=O)OCCl)CCC2C3CCC4=CC(=O)C=CC4(C)C3C(O)CC21C (stereo unspecified) [Loteprednol etabonate] | 1.21 ± 0.051 | 0.944 ± 0.063
32 | CCS(=O)(=O)O.COC(=O)c1ccc2c(c1)NC(=O)/C2=C(\Nc1ccc(N(C)C(=O)CN2CCN(C)CC2)cc1)c1ccccc1 [Nintedanib Ethanesulfonate Salt] | 0.8 ± 0.075 | 0.782 ± 0.023
33 | CCN1CCN(Cc2ccc(Nc3ncc(F)c(-c4cc(F)c5nc(C)n(C(C)C)c5c4)n3)nc2)CC1 [Abemaciclib] | 0.668 ± 0.14 | 0.746 ± 0.094
34 | Cc1ccc(S(=O)(=O)O)cc1.NC(=O)c1cccc2cn(-c3ccc(C4CCCNC4)cc3)nc12 (stereo unspecified) [Niraparib (MK-4827) tosylate] | 0.764 ± 0.096 | 0.916 ± 0.22
35 | NC(CO)(CO)CO.O=C(c1ccccc1)c1ccc2n1CCC2C(=O)O (stereo unspecified) [Ketorolac tromethamine salt] | 0.948 ± 0.075 | 1.05 ± 0.19
36 | CC(C)=CCCC(C)(OC1OC(CO)C(O)C(O)C1O)C1CCC2(C)C1C(O)CC1C3(C)CCC(O)C(C)(C)C3C(OC3OC(CO)C(O)C(O)C3O)CC12C (stereo unspecified) [Ginsenoside Rg1] | 1.16 ± 0.26 | 1.15 ± 0.17
37 | N#CCC(C1CCCC1)n1cc(-c2ncnc3[nH]ccc23)cn1 (stereo unspecified) | 1.08 and 1.17 | 1.11 and 0.753
38 | O=C1OC(OC(=O)c2cccnc2Nc2cccc(C(F)(F)F)c2)c2ccccc21 (stereo unspecified) [Talniflumate] | 1 ± 0.022 | 0.967 ± 0.02
39 | COc1nc(N)nc2c1ncn2C1OC(CO)C(O)C1O (stereo unspecified) [Nelarabine] | 1.12 ± 0.017 | 0.758 ± 0.029
40 | COc1cccc2c1C(=O)c1c(O)c3c(c(O)c1C2=O)CC(O)(C(C)=O)CC3OC1CC(N)C(O)C(C)O1.Cl (stereo unspecified) [Daunorubicin HCl] | 0.0902 ± 0.071 | 0.0966 ± 0.039

Row | SMILES | cell viability [1] | cell viability [2]
41 | Nc1nc(N)c2nc(-c3ccccc3)c(N)nc2n1 [Triamterene] | 0.591 ± 0.14 | 0.842 ± 0.038
42 | CC1CCC2(C(=O)OC3OC(COC4OC(CO)C(OC5OC(C)C(O)C(O)C5O)C(O)C4O)C(O)C(O)C3O)CCC3(C)C(=CCC4C5(C)CC(O)C(O)C(C)(CO)C5CCC43C)C2C1C (stereo unspecified) [Asiaticoside] | 1.06 ± 0.2 | 1.17 ± 0.021
43 | NC(=O)NO [Hydroxyurea] | 1.32 ± 0.077 | 0.839 ± 0.1
44 | O=C(O)Cc1ccccc1Nc1c(Cl)cccc1Cl.OCCN1CCCC1 [Diclofenac Epolamine] | 1.34 ± 0.62 | 1.06 ± 0.16
45 | OCC1OC(OCC2OC(O)C(O)C(OC3OC(CO)C(O)C(OC4OC(CO)C(O)C(OC5OC(COC6OC(CO)C(O)C(O)C6O)C(O)C(OC6OC(CO)C(O)C(O)C6O)C5O)C4O)C3O)C2O)C(O)C(O)C1O (stereo unspecified) [Lentinan] | 0.121 ± 0.32 | 1.276 ± 0.0043
46 | CNNCc1ccc(C(=O)NC(C)C)cc1.Cl [Procarbazine HCl] | 1.02 ± 0.16 | 1.17 ± 0.042
47 | CC(C)(C)c1ccc(C(=O)CCCN2CCC(OC(c3ccccc3)c3ccccc3)CC2)cc1 [Ebastine] | 0.62 ± 0.3 | 0.628 ± 0.031
48 | CN(Cc1cnc2nc(N)nc(N)c2n1)c1ccc(C(=O)NC(CCC(=O)O)C(=O)O)cc1 (stereo unspecified) [Methotrexate] | 0.638 ± 0.078 | 0.54 ± 0.15
49 | Cc1ccc(Nc2c(F)cccc2Cl)c(CC(=O)O)c1 [Lumiracoxib] | 0.626 ± 0.15 | 0.853 ± 0.29
50 | FC(F)(F)c1ccc(CNc2ccc(Cc3c[nH]c4ncc(Cl)cc34)cn2)cn1 [Pexidartinib (PLX3397)] | 0.789 ± 0.2 | 0.898 ± 0.048
51 | COC(=O)C(Cc1ccccc1)NC(=O)C(N)CC(=O)O (stereo unspecified) [Aspartame] | 1.08 ± 0.091 | 0.819 ± 0.06
52 | CCCCCCCCCCCCCCCCCCOP(=O)([O-])OC1CC[N+](C)(C)CC1 [Perifosine (KRX-0401)] | 0.943 ± 0.084 | 0.786 ± 0.059
53 | Cc1ccc(C(=O)c2ccc(CC(=O)O)n2C)cc1 [Tolmetin] | 1.11 ± 0.13 | 1.29 ± 0.02
54 | CN1CCC(=C2c3ccccc3CCc3sccc32)CC1.O=C(O)CC(O)C(=O)O [Pizotifen Malate] | 1.41 ± 0.064 | 1.22 ± 0.16
55 | COc1cc(C2Oc3cc(C4Oc5cc(O)cc(O)c5C(=O)C4O)ccc3OC2CO)ccc1O (stereo unspecified) [Silibinin] | 1.36 ± 0.07 | 1.15 ± 0.099
56 | CC1CC2C3CCC4=CC(=O)C=CC4(C)C3(Cl)C(O)CC2(C)C1(OC(=O)c1ccco1)C(=O)CCl (stereo unspecified) [Mometasone furoate] | 1.12 ± 0.11 | 0.93 ± 0.076
57 | Cc1coc2c1C(=O)C(=O)c1c-2ccc2c1CCCC2(C)C [Tanshinone IIA] | 1.37 ± 0.095 | 0.705 ± 0.19
58 | CN1CCN(c2ccc(C(=O)Nc3n[nH]c4ccc(Cc5cc(F)cc(F)c5)cc34)c(NC3CCOCC3)c2)CC1 [Entrectinib (RXDX-101)] | 0.164 ± 0.14 | 0.515 ± 0.14
